Measurements as given in PubChem BioAssay (NCI).
This is part of a sample that, as a whole, favours compounds with a hit. Of some 83,000 tested, about 20% had one in any assay.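 For each line, cells grew in 96-well plates with the test compound present at a single concentration for 48 hours.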 The source made the active and inactive calls. Rule for the calls: active = growth percent below 10; inactive = the rest.

What was measured:
Assay in all cases: NCI-60 one-dose screen, 48 h (100 = growth as untreated, 0 = no growth, -100 = all killed)
Details in all cases: 10 µM unless noted
[1] = test system: DU-145 prostate
[2] = test system: K-562 leukemia
[3] = test system: MALME-3M melanoma
[4] = test system: MDA-MB-231 breast
[5] = test system: RXF 393 renal
[6] = test system: SF-268 CNS
[7] = test system: SF-539 CNS
[8] = test system: UACC-257 melanoma
[9] = test system: M14 melanoma
[10] = test system: HCT-15 colon
[11] = test system: HT29 colon
[12] = test system: SNB-75 CNS
[13] = test system: SNB-19 CNS
[14] = test system: U251 CNS
[15] = test system: PC-3 prostate
[16] = test system: SK-MEL-5 melanoma
[17] = test system: UACC-62 melanoma
[18] = test system: LOX IMVI melanoma
[19] = test system: SK-MEL-28 melanoma

| SMILES | growth [1] | growth [2] | growth [3] | growth [4] | growth [5] | growth [6] | growth [7] | growth [8] | growth [9] | growth [10] | growth [11] | growth [12] | growth [13] | growth [14] | growth [15] | growth [16] | growth [17] | growth [18] | growth [19] |
| --- | --- | --- | --- | --- | --- | --- | --- | --- | --- | --- | --- | --- | --- | --- | --- | --- | --- | --- | --- |
| CNCCCNc1ccnc2cc(Cl)ccc12 | -5.31% (active) | 2.22% (active) | -90.3% (active) | -33.8% (active) | -63.3% (active) | -29.5% (active) | -66.7% (active) | -87.5% (active) | -32.6% (active) | 6.57% (active) | -33.1% (active) | -52.8% (active) | -1.63% (active) | 0.589% (active) | 1.91% (active) | -96.1% (active) | -75.2% (active) | -49.8% (active) | -96.3% (active) |
| Cc1cc(C)cc(CCCCCCCCCCCCCCCCCC(=O)O)c1 | 108% (inactive) | 115% (inactive) | 108% (inactive) | 120% (inactive) | 107% (inactive) | 103% (inactive) | 106% (inactive) | 106% (inactive) | 98% (inactive) | 102% (inactive) | 110% (inactive) | 97.2% (inactive) | 115% (inactive) | 110% (inactive) | 106% (inactive) | 102% (inactive) | 106% (inactive) | 104% (inactive) | 119% (inactive) |
| Oc1ccc(Cl)cc1-c1cc(-c2ccccc2Cl)[nH]n1 | 73.3% (inactive) | 37.8% (inactive) | 71.1% (inactive) | 21.7% (inactive) | 84.2% (inactive) | 49.6% (inactive) | 83.4% (inactive) | 81.8% (inactive) | 84.9% (inactive) | 29.2% (inactive) | 92.2% (inactive) | 44.2% (inactive) | 88% (inactive) | 67% (inactive) | 44.1% (inactive) | 68.7% (inactive) | – | 51.7% (inactive) | 89.7% (inactive) |
| C#CC[C@@H]1C[C@]2(C)[C@H]3CC=C4[C@H]5[C@@H](C)[C@H](C)CC[C@]5(C(=O)NCCCCCCCCN)CC[C@@]4(C)[C@]3(C)CC[C@H]2C(C)(C)[C@H]1OC(C)=O | 41.8% (inactive) | -23.4% (active) | 66% (inactive) | 56% (inactive) | 70.4% (inactive) | 92.9% (inactive) | 83.8% (inactive) | 100% (inactive) | 29.3% (inactive) | -62.1% (active) | -65.4% (active) | 83.2% (inactive) | 64.8% (inactive) | -90.8% (active) | -21.7% (active) | 91.9% (inactive) | 105% (inactive) | -52.9% (active) | 103% (inactive) |
| O=C(NC1CC1)c1ccc(-c2nc3ccc4[nH]ncc4c3c3c2CCCC3)cc1 | 38.2% (inactive) | 24.4% (inactive) | 53.8% (inactive) | 45.7% (inactive) | -9.49% (active) | 35.1% (inactive) | 31.3% (inactive) | 60.2% (inactive) | 44.7% (inactive) | 29% (inactive) | 35.2% (inactive) | -5.58% (active) | 65.3% (inactive) | 34.5% (inactive) | 43.1% (inactive) | 55.2% (inactive) | 28.8% (inactive) | 38.7% (inactive) | 47.4% (inactive) |
| Nc1nc(N)c2cc(Sc3ccc(Cl)cc3)ccc2n1 | 29.7% (inactive) | 4.88% (active) | 56.7% (inactive) | 31.3% (inactive) | 42.4% (inactive) | 31.1% (inactive) | 35% (inactive) | 40.1% (inactive) | 27.8% (inactive) | 20.5% (inactive) | 14.8% (inactive) | 48.2% (inactive) | 40% (inactive) | 24.7% (inactive) | 25.2% (inactive) | 17.8% (inactive) | 24.4% (inactive) | 27% (inactive) | 54% (inactive) |
| Oc1[nH]c2ccccc2c1/C=c1/ccc2c(c1)N=C(c1ccc(C(F)(F)F)cc1)N=2 | 63.1% (inactive) | 14.6% (inactive) | 74.2% (inactive) | 46.6% (inactive) | -37.2% (active) | 68.7% (inactive) | 67.4% (inactive) | 67.4% (inactive) | 44.6% (inactive) | 44.5% (inactive) | 37.9% (inactive) | 48.7% (inactive) | 61.6% (inactive) | 32.5% (inactive) | 32.5% (inactive) | 69.9% (inactive) | 47.2% (inactive) | 43.4% (inactive) | 52.8% (inactive) |
| CC(COC(=O)c1ccccc1)N1CC2CCC(C1)O2 (stereo not drawn) | 107% (inactive) | 97.3% (inactive) | 104% (inactive) | 107% (inactive) | 106% (inactive) | 106% (inactive) | 100% (inactive) | 92.7% (inactive) | 99.3% (inactive) | 99.7% (inactive) | 107% (inactive) | 93.7% (inactive) | 102% (inactive) | 98.7% (inactive) | 91.6% (inactive) | 101% (inactive) | 100% (inactive) | 98% (inactive) | 104% (inactive) |
| COc1ccc2nc(C)cc(Nc3ccccc3O)c2c1 | 63.9% (inactive) | 6.3% (active) | -12.4% (active) | 9.5% (active) | -41.7% (active) | 64.8% (inactive) | -72.7% (active) | 75.1% (inactive) | 81.8% (inactive) | 32.8% (inactive) | 18.9% (inactive) | -93.2% (active) | 26% (inactive) | -27.5% (active) | 47.1% (inactive) | 72.9% (inactive) | 56.5% (inactive) | 2.48% (active) | 33.4% (inactive) |
| CCCCCCCCCCCCCCCCOc1ccc(S(=O)(=O)N(C)C)cc1[N+](=O)[O-] | 113% (inactive) | 112% (inactive) | 86.8% (inactive) | 88.9% (inactive) | 61.7% (inactive) | 97.5% (inactive) | 89.6% (inactive) | 108% (inactive) | 106% (inactive) | 97.2% (inactive) | 96.4% (inactive) | 21.2% (inactive) | 78.9% (inactive) | 50.6% (inactive) | 94.4% (inactive) | 101% (inactive) | 86.7% (inactive) | 120% (inactive) | 107% (inactive) |
| COc1ccc(-c2nsc3c2NC(=O)CC3c2ccc3c(c2)OCO3)cc1 (stereo not drawn) | 14.8% (inactive) | 0.385% (active) | -1.91% (active) | 36% (inactive) | 11.3% (inactive) | 42.8% (inactive) | -9% (active) | 60.2% (inactive) | 18.2% (inactive) | 29.4% (inactive) | 3.39% (active) | 7.61% (active) | 57.5% (inactive) | 12.2% (inactive) | 3.81% (active) | 25.8% (inactive) | 42.7% (inactive) | 37.9% (inactive) | 56.5% (inactive) |
| CCCCCCCCCCCCCC(=S)NCCCC[C@H](NC(=O)OCc1ccccc1)C(=O)Nc1ccccc1 | 52.4% (inactive) | 17.1% (inactive) | 83.6% (inactive) | 17.5% (inactive) | 69.1% (inactive) | 43.3% (inactive) | 75.3% (inactive) | 69.1% (inactive) | 37.3% (inactive) | 32.6% (inactive) | 45.1% (inactive) | 55.4% (inactive) | 45.8% (inactive) | 28.7% (inactive) | 25.7% (inactive) | 68.6% (inactive) | 43.1% (inactive) | 42.2% (inactive) | 72.2% (inactive) |
| CCN(CC)CCCC(C)N/C(c1cccc(OC)c1)=c1\c(=O)[nH]n(-c2c3ccccc3nc3ccccc23)c(=O)\c1=C(/NC(C)CCCN(CC)CC)c1cccc(OC)c1 (stereo not drawn) | -13.5% (active) | -22.1% (active) | -93.9% (active) | -51.9% (active) | -78.3% (active) | -48.8% (active) | -91.5% (active) | -95.5% (active) | -80% (active) | 2.74% (active) | -68% (active) | -22.5% (active) | 13% (inactive) | -73% (active) | -57.7% (active) | -98.9% (active) | -77.9% (active) | -66.1% (active) | -96% (active) |
| O=c1c2sc3ncc(Cl)cc3c2nnn1-c1cccc(Cl)c1 | 65.3% (inactive) | 68.1% (inactive) | 75.3% (inactive) | 110% (inactive) | 96.2% (inactive) | 66.1% (inactive) | 82.1% (inactive) | 112% (inactive) | 85.1% (inactive) | 87.5% (inactive) | 75.9% (inactive) | 70.1% (inactive) | 98.2% (inactive) | 59.9% (inactive) | 82.7% (inactive) | 96.3% (inactive) | 96.8% (inactive) | 52.9% (inactive) | 90.5% (inactive) |
| COc1ccccc1/C=N\NC(=S)Nc1ccc(F)cc1 | 98.6% (inactive) | 32.3% (inactive) | 65% (inactive) | 59.8% (inactive) | 88.2% (inactive) | 91.6% (inactive) | 73.3% (inactive) | 77.2% (inactive) | 48.4% (inactive) | 50.8% (inactive) | 46.9% (inactive) | 84.4% (inactive) | 89.1% (inactive) | 62% (inactive) | 83% (inactive) | 85.1% (inactive) | 58.9% (inactive) | 78.4% (inactive) | 78.3% (inactive) |
| Fc1cc(-c2nnc3sc(-c4ccc(Cl)cc4)nn23)c(Cl)cc1Cl | 107% (inactive) | 116% (inactive) | 62% (inactive) | 88.3% (inactive) | 97.4% (inactive) | 98% (inactive) | 107% (inactive) | 103% (inactive) | 102% (inactive) | 96.5% (inactive) | 90.6% (inactive) | 75.5% (inactive) | 96.6% (inactive) | 91.7% (inactive) | 102% (inactive) | 85.6% (inactive) | 90.4% (inactive) | 91.7% (inactive) | 84.4% (inactive) |
